The supplement of paper PMC10849652
Of roughly 7,900 targets only a part is listed; those with a hit were picked by preference. About 0.6% of all pairs of compound and target were hits. Unmarked numbers belong to inactive results.

How the values were obtained:
Experiment in all cases: log2 fold change, soluble protein after heating vs DMSO (PISA); higher = thermal stabilisation; K562 cells, 10 uM, 30 min; active = over 0.2 and 3.5 SD of the protein, either way, in both replicates (recomputed)
[1] = compound: CC[C@@H]1C(=O)N(C)c2cnc(Nc3ccc(C(=O)NC4CCN(C)CC4)cc3OC)nc2N1C1CCCC1
How it was run: (§1)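 K562 cells at 2×10^6 cells/mL were given 10 μM compound for 30 min. Aliquots then went through 3 min of heating across 48°C-58°C, were pooled, and were extracted in PBS with 0.5% NP-40 at 4°C, and the supernatant after 21,000xg for 90 min was quantified by TMTpro 16plex LC-MS/MS with channel sums equalised. Thermal stability relative to control samples, from duplicates, is given as log2 fold change.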

volasertib = compound: CC[C@@H]1C(=O)N(C)c2cnc(Nc3ccc(C(=O)N[C@H]4CC[C@H](N5CCN(CC6CC6)CC5)CC4)cc3OC)nc2N1C(C)C [volasertib]
How it was run: as §1

[2] = compound: CC[C@H](C)N1C=C(C2=C(C=C(C=C21)C3=CN=C(C=C3)N4CCNCC4)C(=O)NCC5=C(C=C(NC5=O)C)C)C
How it was run: as §1

epoxomicin = compound: CC[C@H](C)[C@@H](C(=O)N[C@@H]([C@@H](C)O)C(=O)N[C@@H](CC(C)C)C(=O)[C@]1(CO1)C)NC(=O)[C@H]([C@@H](C)CC)N(C)C(=O)C [epoxomicin]
How it was run: as §1

[3] = compound: CCn1c(C(=O)N(C2CC2)C2CC2)cc2c3c(ncn3C)c(Nc3cc(C)n(C)n3)nc21
How it was run: as §1

[4] = compound: CCn1cc(-c2ccnc3[nH]c(-c4cccc(CN(C)C)c4)cc23)c(-c2ccc(NC(=O)N(C)C)cc2)n1
How it was run: as §1

[5] = compound: CN(C)CC(=O)Nc1ccc2[nH]c(=O)c3ccccc3c2c1
How it was run: as §1

rosiglitazone = compound: CN(CCOC1=CC=C(C=C1)C[C@H]2C(=O)NC(=O)S2)C3=CC=CC=N3 (racemic) [rosiglitazone]
How it was run: as §1

[6] = compound: CN1C2=C(C3=C1C(=O)N(N=C3)CC4=CC(=CC=C4)N)SC(=C2)S(=O)C
How it was run: as §1

[7] = compound: CN1CCC(CNc2ccc3ncc(-c4cccc(OC(F)(F)F)c4)n3n2)CC1
How it was run: as §1

saracatinib = compound: CN1CCN(CCOc2cc(OC3CCOCC3)c3c(Nc4c(Cl)ccc5c4OCO5)ncnc3c2)CC1 [saracatinib]
How it was run: as §1

sotrastaurin = compound: CN1CCN(c2nc(C3=C(c4c[nH]c5ccccc45)C(=O)NC3=O)c3ccccc3n2)CC1 [sotrastaurin]
How it was run: as §1

alvocidib = compound: CN1CC[C@H](c2c(O)cc(O)c3c(=O)cc(-c4ccccc4Cl)oc23)[C@H](O)C1 [alvocidib]
How it was run: as §1

Tubastatin A = compound: CN1CCc2c(c3ccccc3n2Cc2ccc(C(=O)NO)cc2)C1 [Tubastatin A]
How it was run: as §1

[8] = compound: CNC(=O)C1=CC=CC=C1NC2=NC(=NC=C2Cl)NC3=C(C=C(C=C3)N4CCOCC4)OC
How it was run: as §1

defactinib = compound: CNC(=O)c1ccc(Nc2ncc(C(F)(F)F)c(NCc3nccnc3N(C)S(C)(=O)=O)n2)cc1 [defactinib]
How it was run: as §1

rucaparib = compound: CNCc1ccc(-c2[nH]c3cc(F)cc4c3c2CCNC4=O)cc1 [rucaparib]
How it was run: as §1

[9] = compound: CNc1nc(-c2ccc3c(N)n[nH]c3c2)cc(N2C[C@@H](C(=O)NC3CCCCC3)CC[C@H]2C)n1
How it was run: as §1

encorafenib = compound: COC(=O)N[C@@H](C)CNc1nccc(-c2cn(C(C)C)nc2-c2cc(Cl)cc(NS(C)(=O)=O)c2F)n1 [encorafenib]
How it was run: as §1

[10] = compound: COC(=O)[C@H](CCSC)NC(=O)C1=C(C=C(C=C1)NC[C@H](CS)N)C2=CC=CC=C2
How it was run: as §1

Chain of UniProt O15118 (O15118 whole entry, looked up): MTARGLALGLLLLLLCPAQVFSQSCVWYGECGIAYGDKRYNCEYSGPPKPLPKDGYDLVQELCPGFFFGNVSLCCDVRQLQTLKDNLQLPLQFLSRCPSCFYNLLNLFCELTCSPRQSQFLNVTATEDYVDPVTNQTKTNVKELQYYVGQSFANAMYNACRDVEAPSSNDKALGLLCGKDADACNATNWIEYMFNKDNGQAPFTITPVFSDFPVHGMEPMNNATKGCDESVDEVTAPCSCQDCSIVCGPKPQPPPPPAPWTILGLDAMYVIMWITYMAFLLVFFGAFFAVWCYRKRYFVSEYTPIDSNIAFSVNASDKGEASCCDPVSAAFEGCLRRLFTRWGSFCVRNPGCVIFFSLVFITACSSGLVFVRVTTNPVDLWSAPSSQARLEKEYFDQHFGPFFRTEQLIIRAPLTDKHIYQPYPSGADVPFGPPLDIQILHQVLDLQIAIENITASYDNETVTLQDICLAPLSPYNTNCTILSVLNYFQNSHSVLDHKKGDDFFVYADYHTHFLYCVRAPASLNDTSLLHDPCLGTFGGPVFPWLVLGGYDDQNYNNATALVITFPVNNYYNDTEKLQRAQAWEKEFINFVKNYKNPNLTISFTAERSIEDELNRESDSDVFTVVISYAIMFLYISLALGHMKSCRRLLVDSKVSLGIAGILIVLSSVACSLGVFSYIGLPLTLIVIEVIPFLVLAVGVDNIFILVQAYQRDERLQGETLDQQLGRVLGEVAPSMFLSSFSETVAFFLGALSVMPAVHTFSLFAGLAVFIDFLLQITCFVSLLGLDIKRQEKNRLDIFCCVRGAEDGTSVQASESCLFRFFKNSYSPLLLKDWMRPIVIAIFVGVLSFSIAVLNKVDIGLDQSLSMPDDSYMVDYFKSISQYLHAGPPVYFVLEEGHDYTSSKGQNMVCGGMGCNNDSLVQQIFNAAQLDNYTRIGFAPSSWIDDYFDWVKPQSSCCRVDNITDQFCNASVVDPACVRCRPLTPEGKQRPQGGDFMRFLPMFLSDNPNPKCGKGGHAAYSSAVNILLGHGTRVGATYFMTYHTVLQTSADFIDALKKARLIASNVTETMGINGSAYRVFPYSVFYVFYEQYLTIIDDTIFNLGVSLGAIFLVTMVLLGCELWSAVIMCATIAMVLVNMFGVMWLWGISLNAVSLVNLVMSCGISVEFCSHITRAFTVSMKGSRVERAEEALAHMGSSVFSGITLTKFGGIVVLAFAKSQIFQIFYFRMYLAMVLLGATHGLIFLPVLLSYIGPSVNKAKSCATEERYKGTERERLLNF
Chain of UniProt Q96IV0 (Q96IV0 whole entry, looked up): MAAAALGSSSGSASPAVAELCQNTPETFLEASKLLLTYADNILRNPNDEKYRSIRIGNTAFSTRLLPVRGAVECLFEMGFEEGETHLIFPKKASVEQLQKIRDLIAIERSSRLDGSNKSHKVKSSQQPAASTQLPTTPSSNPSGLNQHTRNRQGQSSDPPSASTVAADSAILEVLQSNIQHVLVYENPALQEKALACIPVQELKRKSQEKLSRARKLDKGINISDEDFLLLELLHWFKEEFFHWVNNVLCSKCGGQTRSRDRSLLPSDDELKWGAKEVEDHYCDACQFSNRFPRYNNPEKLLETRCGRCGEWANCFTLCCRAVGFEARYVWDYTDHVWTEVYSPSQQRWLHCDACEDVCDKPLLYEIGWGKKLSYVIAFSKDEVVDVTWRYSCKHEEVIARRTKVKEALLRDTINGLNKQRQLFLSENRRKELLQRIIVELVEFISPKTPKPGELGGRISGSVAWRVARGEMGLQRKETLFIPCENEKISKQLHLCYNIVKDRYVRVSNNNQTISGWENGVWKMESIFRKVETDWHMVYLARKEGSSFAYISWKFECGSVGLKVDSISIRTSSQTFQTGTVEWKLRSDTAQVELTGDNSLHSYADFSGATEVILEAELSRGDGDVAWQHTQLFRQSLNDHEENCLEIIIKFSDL
Chain of UniProt P25208 (P25208 whole entry, looked up): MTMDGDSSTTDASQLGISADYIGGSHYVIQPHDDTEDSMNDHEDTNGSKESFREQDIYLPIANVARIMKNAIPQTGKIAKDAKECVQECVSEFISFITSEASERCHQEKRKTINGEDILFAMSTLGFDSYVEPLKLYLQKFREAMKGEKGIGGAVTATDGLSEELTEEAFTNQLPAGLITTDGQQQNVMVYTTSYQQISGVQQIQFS
Chain of UniProt Q8N573 (Q8N573 whole entry, looked up): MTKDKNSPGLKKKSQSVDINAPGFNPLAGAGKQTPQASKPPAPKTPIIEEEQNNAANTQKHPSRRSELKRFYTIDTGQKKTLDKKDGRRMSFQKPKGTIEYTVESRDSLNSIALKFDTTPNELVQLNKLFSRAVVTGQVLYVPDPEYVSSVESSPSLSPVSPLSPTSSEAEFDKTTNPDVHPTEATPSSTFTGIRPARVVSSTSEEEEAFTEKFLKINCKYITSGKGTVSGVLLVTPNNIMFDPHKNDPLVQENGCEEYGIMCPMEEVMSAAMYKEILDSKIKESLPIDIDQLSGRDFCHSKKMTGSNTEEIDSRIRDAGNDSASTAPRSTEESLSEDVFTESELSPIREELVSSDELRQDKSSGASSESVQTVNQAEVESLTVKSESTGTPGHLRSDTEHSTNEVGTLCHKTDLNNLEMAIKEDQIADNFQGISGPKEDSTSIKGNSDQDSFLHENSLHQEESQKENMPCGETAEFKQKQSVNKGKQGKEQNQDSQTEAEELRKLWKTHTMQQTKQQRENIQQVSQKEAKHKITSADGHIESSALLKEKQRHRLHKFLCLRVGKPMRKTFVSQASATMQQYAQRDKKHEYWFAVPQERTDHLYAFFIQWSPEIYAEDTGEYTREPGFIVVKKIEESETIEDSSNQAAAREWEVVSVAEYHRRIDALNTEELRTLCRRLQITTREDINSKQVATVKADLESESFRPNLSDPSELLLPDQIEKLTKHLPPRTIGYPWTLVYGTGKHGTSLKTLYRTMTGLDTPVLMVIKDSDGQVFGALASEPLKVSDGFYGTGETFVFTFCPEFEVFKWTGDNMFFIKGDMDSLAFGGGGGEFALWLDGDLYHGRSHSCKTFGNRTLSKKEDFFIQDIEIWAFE
Chain of UniProt Q13153 (Q13153 whole entry, looked up): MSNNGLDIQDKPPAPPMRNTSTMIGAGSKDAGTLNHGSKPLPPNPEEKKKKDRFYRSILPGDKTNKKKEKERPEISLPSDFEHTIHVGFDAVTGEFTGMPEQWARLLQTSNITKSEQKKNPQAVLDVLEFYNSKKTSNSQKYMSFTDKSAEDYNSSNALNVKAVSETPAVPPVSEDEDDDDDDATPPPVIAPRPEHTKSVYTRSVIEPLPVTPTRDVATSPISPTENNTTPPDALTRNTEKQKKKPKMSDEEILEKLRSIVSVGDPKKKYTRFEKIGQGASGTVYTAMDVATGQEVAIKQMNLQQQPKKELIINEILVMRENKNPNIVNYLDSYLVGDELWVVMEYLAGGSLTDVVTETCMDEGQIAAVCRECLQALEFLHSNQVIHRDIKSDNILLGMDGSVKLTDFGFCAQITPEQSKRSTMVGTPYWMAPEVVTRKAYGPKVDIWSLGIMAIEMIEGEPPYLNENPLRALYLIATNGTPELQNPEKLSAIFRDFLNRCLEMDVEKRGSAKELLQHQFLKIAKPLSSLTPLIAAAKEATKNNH
Chain of UniProt O43809 (O43809 whole entry, looked up): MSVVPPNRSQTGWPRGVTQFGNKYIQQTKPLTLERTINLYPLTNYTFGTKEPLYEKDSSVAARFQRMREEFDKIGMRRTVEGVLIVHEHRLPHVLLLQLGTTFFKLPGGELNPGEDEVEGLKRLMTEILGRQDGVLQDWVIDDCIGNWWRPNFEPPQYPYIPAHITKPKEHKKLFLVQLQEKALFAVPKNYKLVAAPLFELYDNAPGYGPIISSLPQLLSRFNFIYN
Chain of UniProt P04181 (P04181 whole entry, looked up): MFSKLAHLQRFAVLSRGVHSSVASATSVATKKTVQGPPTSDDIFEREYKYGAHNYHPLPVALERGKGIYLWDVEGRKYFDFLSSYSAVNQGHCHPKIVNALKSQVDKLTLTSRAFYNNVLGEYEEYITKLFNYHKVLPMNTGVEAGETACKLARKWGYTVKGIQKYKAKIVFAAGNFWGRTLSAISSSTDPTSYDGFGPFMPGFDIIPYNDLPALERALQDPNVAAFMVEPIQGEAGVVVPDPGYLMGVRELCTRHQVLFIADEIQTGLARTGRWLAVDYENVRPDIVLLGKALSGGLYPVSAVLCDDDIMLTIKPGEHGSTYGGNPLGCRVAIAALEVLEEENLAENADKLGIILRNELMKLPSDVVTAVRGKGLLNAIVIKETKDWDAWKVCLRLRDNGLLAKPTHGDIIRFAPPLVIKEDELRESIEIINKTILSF
Chain of UniProt Q9BSU3 (Q9BSU3 whole entry, looked up): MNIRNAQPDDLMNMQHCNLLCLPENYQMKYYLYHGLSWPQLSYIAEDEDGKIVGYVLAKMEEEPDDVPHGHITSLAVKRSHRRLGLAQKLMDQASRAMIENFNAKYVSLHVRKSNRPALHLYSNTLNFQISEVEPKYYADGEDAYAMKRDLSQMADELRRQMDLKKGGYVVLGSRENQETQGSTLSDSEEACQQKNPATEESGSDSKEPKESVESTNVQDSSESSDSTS
Chain of UniProt O60361 (O60361 whole entry, looked up): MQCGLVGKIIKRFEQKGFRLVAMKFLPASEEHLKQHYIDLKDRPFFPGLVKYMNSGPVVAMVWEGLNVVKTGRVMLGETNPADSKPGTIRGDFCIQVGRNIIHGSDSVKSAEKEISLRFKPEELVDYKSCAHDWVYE
Chain of UniProt O75251 (O75251 whole entry, looked up): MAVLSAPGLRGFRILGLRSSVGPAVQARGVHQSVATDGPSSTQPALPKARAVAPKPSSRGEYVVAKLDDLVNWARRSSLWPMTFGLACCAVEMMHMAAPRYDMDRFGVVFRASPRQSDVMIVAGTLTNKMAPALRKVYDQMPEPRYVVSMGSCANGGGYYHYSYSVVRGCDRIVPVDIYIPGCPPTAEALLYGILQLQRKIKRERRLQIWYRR
Chain of UniProt Q9Y605 (Q9Y605 whole entry, looked up): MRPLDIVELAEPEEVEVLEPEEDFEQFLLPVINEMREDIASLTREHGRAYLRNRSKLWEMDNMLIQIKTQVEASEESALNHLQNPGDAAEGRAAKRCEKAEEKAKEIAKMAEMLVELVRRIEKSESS

Target	log2 fold change [1]	log2 fold change (volasertib)	log2 fold change [2]	log2 fold change (epoxomicin)	log2 fold change [3]	log2 fold change [4]	log2 fold change [5]	log2 fold change (rosiglitazone)	log2 fold change [6]	log2 fold change [7]	log2 fold change (saracatinib)	log2 fold change (sotrastaurin)	log2 fold change (alvocidib)	log2 fold change (Tubastatin A)	log2 fold change [8]	log2 fold change (defactinib)	log2 fold change (rucaparib)	log2 fold change [9]	log2 fold change (encorafenib)	log2 fold change [10]
PAK1 isoform 2 (UniProt Q13153)	0.032	-0.022	-0.024	0.046	0.043	-0.122	0.064	0.016	-0.062	-0.031	0.074	-0.015	-0.026	-0.098	0.009	0.039	-0.082	-0.009	0.033	0.048
NUMA1 (UniProt Q14980)	0.065	0.034	0.039	-0.044	-0.031	0.068	0.003	-0.035	0.115	-0.191	-0.069	-0.235	-0.063	0.14	-0.057	-0.017	0.118	0.055	0.174	-0.009
MRPL50 (UniProt Q8N5N7)	0.026	-0.029	-0.063	0.094	-0.005	-0.044	0.037	-0.015	-0.043	0.308	0.148	-0.048	0.066	0.133	-0.011	0.04	0.063	-0.065	-0.01	0.061
NDUFS7 (UniProt O75251)	-0.043	-0.042	0.003	-0.007	-0.009	-0.005	0.012	0.053	-0.029	-0.327 (active)	-0.047	0.014	-0.011	-0.001	-0.038	-0.016	-0.004	-0.048	0.024	0.002
OAT (UniProt P04181)	0.049	0.1	0.021	0.043	-0.041	-0.1	0.004	-0.006	-0.102	-0.164	-0.002	-0.016	-0.125	0.013	0.084	-0.058	-0.047	-0.04	-0.061	0.024
NUDT21 (UniProt O43809)	0.036	0.074	-0.033	-0.107	-0.02	0.038	-0.041	-0.028	-0.013	0.064	0.028	0.024	-0.017	0.01	-0.166	0.045	0.004	-0.025	-0.015	-0.034
NFYB (UniProt P25208)	0.008	0.019	-0.029	–	-0.007	-0.055	-0.011	-0.054	0.031	0.085	0.111	-0.084	0.162	-0.143	0	-0.001	-0.099	-0.019	-0.051	0.03
OXR1 isoform 2 (UniProt Q8N573)	-0.092	-0.09	-0.082	0.127	–	0.056	-0.004	–	-0.015	-0.244	-0.138	–	0.051	-0.038	–	-0.067	-0.008	0.092	-0.022	0.047
MRFAP1 (UniProt Q9Y605)	-0.107	-0.386	0	–	0.029	0.022	0.242	0.048	-0.08	-0.032	-0.118	0.102	-0.097	0.329	-0.003	-0.051	-0.099	-0.002	0.141	-0.027
NPC1 (UniProt O15118)	-0.016	-0.072	-0.031	-0.02	0.009	0.005	-0.029	-0.018	0.004	0.012	0.077	0.007	0.041	-0.045	0.02	0.01	-0.147	-0.049	-0.012	-0.006
NME2P1 (UniProt O60361)	0.117	0.03	-0.177	0.033	-0.162	0.198	-0.021	0.166	–	-0.074	–	0.057	0.004	0.059	-0.145	0.034	-0.814 (active)	–	0.003	-0.017
NPC1L1 (UniProt Q9UHC9)	-0.029	-0.016	0.2	–	–	–	-0.016	0.045	-0.081	–	-0.026	0.033	0.013	0.005	–	-0.093	-0.06	-0.051	-0.038	0.093
NGLY1 (UniProt Q96IV0)	-0.07	-0.367 (active)	0.04	-0.071	-0.045	-0.03	0.055	0.01	0.044	-0.116	-0.04	-0.135	-0.002	-0.04	0.01	-0.026	0.161	0.05	0.159	-0.064
NAA11 (UniProt Q9BSU3)	-0.013	-0.041	0.044	0.063	0.015	–	-0.114	-0.053	0.001	–	0.033	-0.247	-0.038	0.035	-0.078	-0.132	0.135	-0.133	0.022	0.034
NEDD4L (UniProt Q96PU5)	-0.02	-0.425 (active)	0.03	0.012	-0.015	-0.09	0.023	0.029	0.039	-0.099	-0.014	-0.063	-0.121	0.057	0.068	-0.135	0.002	-0.059	0.03	-0.023
